# Results filed as inconclusive are left out. Activity calls are given as the source filed them. Rule for the calls: active = hit-call score of the fitted dose curve at least 0.9, where 1 is the maximum; inconclusive = response in the unintended direction; inactive = score below 0.9.
# Molecular target: human Monoamine Oxidase A (MAO-A), MAOA (gene 4128) (UniProt P21397)
# Assay: ERF_FR_ENZ_hMAOA: Eurofins (ERF) Enzymatic LeadHunter Assay for human Monoamine Oxidase A (MAO-A)
# Procedure: ERF_FR_ENZ_hMAOA is a biochemical, single-readout assay that uses extracted gene-proteins in a cell-free assay. Measurements were taken 0.33 hour after chemical dosing in a 96-well plate. See Monoamine Oxidase A (MAO-A) Human Enzymatic Assay, Cerep.ERF_FR_ENZ_hMAOA is an assay component calculated from the ERF_FR_ENZ_hMAOA assay. It is designed to measure enzyme activity using a type of enzyme reporter as detected by fluorescence intensity with spectrophotometry technology.Data from the assay component ERF_FR_ENZ_hMAOA was analyzed at the assay endpoint, ERF_FR_ENZ_hMAOA, in the positive analysis fitting direction relative to DMSO as the negative control and baseline of activity. Using a type of enzyme reporter, loss-of-signal activity can be used to understand changes in enzymatic activity as they relate to gene MAOA. To generalize the intended target to other relatable targets, this assay endpoint is annotated to the […] intended target family, where the subfamily is monoamine oxidase.
# Human cells are incubated for 45 minutes at room temprature with Kynuramine, diHCl at 350 uM as sunstrate. Test Sample Requirements: Minimum for 1) Screen: 60 ul of 10 mM stock -OR- 1 mg (pre-weighed) for 10 uM final testing. 2) Dose Response: 90 ul of 10 mM stock -OR- 1 mg (pre-weighed) for a top concentration at 10 uM.
# human Monoamine Oxidase A (MAO-A), MAOA (gene 4128), sequence (P21397 whole entry, looked up): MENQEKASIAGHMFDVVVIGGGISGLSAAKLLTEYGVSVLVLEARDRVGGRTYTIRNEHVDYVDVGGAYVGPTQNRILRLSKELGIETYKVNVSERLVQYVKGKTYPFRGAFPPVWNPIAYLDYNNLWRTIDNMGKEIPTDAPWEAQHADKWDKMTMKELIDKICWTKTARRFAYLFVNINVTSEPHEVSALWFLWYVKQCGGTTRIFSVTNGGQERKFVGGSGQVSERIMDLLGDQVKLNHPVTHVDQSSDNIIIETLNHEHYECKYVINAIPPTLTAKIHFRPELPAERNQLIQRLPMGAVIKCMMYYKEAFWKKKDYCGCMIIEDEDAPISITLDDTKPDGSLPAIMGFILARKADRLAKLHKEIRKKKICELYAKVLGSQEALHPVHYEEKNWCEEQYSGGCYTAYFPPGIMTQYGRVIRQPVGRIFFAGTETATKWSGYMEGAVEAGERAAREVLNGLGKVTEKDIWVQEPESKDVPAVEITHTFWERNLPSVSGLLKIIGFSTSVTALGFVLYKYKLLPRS
row,SMILES,outcome
1,COc1cc(CCC(=O)CC(=O)CCc2ccc(O)c(OC)c2)ccc1O,inactive
2,COc1cc(/C=C/C(=O)CC(=O)/C=C/c2ccc(O)c(OC)c2)ccc1O,inactive
